From PubChem BioAssay (Tox21)
Values without a mark were called inactive. Active and inactive are the calls of the source. The call rests on the fitted dose curve; in most records, active means well fitted curve in the direction sought with a large enough effect in the repeat runs; inconclusive means weak or mixed curves; inactive means flat fitted curve, though single readings scatter.

test: qHTS assay to test for compound auto fluorescence at 590 nm (red) in HepG2 cells (AID 720674); details: HepG2 autofluorescence, red 540/590 nm, 1 h; series mostly up to 91.3 µM; fluorescence, relative to Rose Bengal: at the top concentration
Method in brief: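 Intrinsic compound fluorescence in the red window (Ex/Em 540/590 nm) is measured in attached HepG2 cells exposed for 1 hr, DMSO vehicle as baseline, benchmarked to Rose Bengal sodium.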
On the % scale 0 is the no-effect control and ±100 the full control effect.

| Compound | fluorescence, relative to Rose Bengal | outcome |
| --- | --- | --- |
| CC(C)CCOC(=O)c1ccc(N(C)C)cc1 | -0.387% [at 46 µM] | – |
| CC(N)=O | 0.271% [at 203 µM] | – |
| CCCCCCCCCCCCc1ccccc1O | – | inactive |
| N[C@@H]1CONC1=O | -0.752% [at 46 µM] | – |
| O=C(Cl)c1cccc(C(=O)Cl)c1 | – | inactive |
| CC(=O)CC(=O)Nc1ccc2[nH]c(=O)[nH]c2c1 | 0.05% | – |
| C1COC(NC(C2CC2)C2CC2)=N1 | 0.745% [at 46 µM] | – |
| CCCCCC(=O)O[C@]1(C(C)=O)CC[C@H]2[C@@H]3CCC4=CC(=O)CC[C@]4(C)[C@H]3CC[C@@]21C | – | inactive |
| c1cc(C(c2ccc(OCC3CO3)cc2)C(c2ccc(OCC3CO3)cc2)c2ccc(OCC3CO3)cc2)ccc1OCC1CO1 (stereo unspecified) | – | inactive |
| CC(C)(c1ccccc1)c1ccc(Nc2ccc(C(C)(C)c3ccccc3)cc2)cc1 | – | inactive |
| CC(=O)C1=C(C)[C@@H]2C[C@@]3(C1)[C@H](C)CC[C@H]3C2(C)C | – | inactive |
| C=CC(=O)OCCCCCCOC(=O)C=C | – | inactive |
| CCC(C)(Oc1ccc(C2(c3ccc(OC(C)(CC)C(=O)O)cc3)CCCCC2)cc1)C(=O)O (stereo unspecified) | -0.0046% [at 46 µM] | – |
| O=C(OCc1ccccc1)c1ccc(O)cc1 | – | inactive |
| COc1nc(C)nc(Cl)c1NC1=NCCN1 | 0.0093% [at 18.6 µM] | – |
| O=Nc1ccc(Nc2ccccc2)cc1 | – | inactive |
| CCC(=O)/C=C/C1C(C)=CCCC1(C)C (stereo unspecified) | – | inactive |
| COc1ccc(COC(C)=O)cc1 | – | inactive |
| CCCCCCCCCCCCCC[P+](CCCC)(CCCC)CCCC | – | inactive |
| Oc1ccc(Cl)cc1Cc1cc(Cl)ccc1O | – | inactive |
| Oc1c(Cl)cc(Cl)cc1Sc1cc(Cl)cc(Cl)c1O | – | inactive |
